# Experimental data: ChEMBL document CHEMBL1961873, “Compounds: GSK PKIS; Assays: Nanosyn kinase panel” (2012)
# Columns and labels:
# [1] = target: Protein kinase C gamma type (Homo sapiens) (UniProt P05129); conditions: at 1 µM;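 note: each value is an averaged percent inhibition of the enzyme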
# [2] = target: T1, Protein kinase C iota type (Homo sapiens) (UniProt P41743); conditions: at 0.1 µM
# T1 sequence (whole entry): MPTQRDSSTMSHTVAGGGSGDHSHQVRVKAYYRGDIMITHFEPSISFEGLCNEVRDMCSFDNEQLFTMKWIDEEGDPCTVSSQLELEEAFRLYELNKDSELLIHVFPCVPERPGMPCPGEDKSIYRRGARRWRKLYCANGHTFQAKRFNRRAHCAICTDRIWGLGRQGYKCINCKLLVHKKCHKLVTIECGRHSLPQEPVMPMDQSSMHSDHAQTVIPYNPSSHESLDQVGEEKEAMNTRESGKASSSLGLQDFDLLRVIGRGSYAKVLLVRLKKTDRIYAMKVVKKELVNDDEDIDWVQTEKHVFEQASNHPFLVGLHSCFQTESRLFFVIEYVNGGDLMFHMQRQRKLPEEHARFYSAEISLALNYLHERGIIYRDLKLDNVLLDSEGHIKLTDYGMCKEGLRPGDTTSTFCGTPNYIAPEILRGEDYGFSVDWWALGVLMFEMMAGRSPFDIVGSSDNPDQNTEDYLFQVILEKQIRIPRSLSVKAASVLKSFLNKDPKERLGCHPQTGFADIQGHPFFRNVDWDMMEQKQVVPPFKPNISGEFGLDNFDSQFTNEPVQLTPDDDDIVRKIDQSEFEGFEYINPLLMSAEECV
# [3] = target: T1, Protein kinase C iota type (Homo sapiens); conditions: at 1 µM
# [4] = target: Protein kinase C theta type (Homo sapiens) (UniProt Q04759); conditions: at 0.1 µM
# [5] = target: Protein kinase C theta type (Homo sapiens) (UniProt Q04759); conditions: at 1 µM
# [6] = target: Protein kinase C beta type (Homo sapiens) (UniProt P05771); conditions: at 0.1 µM
# [7] = target: Protein kinase C beta type (Homo sapiens) (UniProt P05771); conditions: at 1 µM
# [8] = target: T2, Serine/threonine-protein kinase D1 (Homo sapiens) (UniProt Q15139); conditions: at 0.1 µM
# T2 sequence (whole entry): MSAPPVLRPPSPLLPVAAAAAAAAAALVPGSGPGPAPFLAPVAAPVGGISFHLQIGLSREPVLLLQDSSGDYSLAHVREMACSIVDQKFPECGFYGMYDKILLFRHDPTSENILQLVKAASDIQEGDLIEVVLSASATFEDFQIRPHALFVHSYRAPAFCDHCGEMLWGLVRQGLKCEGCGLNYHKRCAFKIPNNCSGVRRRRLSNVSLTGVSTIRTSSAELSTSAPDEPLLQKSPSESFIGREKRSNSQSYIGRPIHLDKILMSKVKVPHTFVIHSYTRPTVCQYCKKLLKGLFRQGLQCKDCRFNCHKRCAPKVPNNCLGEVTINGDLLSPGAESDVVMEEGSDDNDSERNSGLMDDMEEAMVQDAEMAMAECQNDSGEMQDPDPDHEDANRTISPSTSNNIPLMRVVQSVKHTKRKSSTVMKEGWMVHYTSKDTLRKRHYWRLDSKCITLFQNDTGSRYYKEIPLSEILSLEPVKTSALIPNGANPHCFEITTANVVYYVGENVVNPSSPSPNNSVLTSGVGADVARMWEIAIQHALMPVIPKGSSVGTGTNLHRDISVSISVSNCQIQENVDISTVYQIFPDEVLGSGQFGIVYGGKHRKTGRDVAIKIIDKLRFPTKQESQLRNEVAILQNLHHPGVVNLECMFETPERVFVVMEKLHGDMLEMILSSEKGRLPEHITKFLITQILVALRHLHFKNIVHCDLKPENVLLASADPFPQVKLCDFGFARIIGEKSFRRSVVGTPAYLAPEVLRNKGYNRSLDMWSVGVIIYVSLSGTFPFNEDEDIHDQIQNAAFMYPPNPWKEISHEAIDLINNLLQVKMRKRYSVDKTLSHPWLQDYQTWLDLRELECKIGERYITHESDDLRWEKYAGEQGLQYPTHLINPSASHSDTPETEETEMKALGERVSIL
# [9] = target: T2, Serine/threonine-protein kinase D1 (Homo sapiens); conditions: at 1 µM
# [10] = target: T3, Serine/threonine-protein kinase D2 (Homo sapiens) (UniProt Q9BZL6); conditions: at 0.1 µM
# T3 sequence (whole entry): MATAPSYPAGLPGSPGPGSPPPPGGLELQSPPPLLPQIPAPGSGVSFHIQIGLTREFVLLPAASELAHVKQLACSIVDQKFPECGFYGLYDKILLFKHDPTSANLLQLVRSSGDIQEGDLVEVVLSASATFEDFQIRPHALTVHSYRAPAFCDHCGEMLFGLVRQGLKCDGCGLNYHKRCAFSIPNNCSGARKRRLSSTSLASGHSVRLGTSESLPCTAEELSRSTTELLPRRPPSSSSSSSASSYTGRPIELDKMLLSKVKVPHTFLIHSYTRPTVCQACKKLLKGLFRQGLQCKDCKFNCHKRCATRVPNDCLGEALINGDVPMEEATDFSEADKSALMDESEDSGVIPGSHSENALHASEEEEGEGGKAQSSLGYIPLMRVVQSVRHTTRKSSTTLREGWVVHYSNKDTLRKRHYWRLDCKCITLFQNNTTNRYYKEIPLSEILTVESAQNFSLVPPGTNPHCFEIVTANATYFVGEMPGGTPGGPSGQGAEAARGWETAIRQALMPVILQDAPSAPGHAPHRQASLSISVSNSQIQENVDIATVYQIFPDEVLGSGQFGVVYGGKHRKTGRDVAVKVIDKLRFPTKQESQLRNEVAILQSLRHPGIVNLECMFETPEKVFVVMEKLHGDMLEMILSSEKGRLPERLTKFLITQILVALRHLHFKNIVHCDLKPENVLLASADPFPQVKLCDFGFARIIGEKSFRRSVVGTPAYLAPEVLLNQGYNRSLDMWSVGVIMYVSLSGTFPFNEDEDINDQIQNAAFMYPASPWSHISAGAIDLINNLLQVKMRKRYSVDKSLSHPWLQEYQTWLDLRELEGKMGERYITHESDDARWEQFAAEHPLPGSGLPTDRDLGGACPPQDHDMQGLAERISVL
# [11] = target: T3, Serine/threonine-protein kinase D2 (Homo sapiens); conditions: at 1 µM
# [12] = target: T4, Serine/threonine-protein kinase D3 (Homo sapiens) (UniProt O94806); conditions: at 0.1 µM
# T4 sequence (whole entry): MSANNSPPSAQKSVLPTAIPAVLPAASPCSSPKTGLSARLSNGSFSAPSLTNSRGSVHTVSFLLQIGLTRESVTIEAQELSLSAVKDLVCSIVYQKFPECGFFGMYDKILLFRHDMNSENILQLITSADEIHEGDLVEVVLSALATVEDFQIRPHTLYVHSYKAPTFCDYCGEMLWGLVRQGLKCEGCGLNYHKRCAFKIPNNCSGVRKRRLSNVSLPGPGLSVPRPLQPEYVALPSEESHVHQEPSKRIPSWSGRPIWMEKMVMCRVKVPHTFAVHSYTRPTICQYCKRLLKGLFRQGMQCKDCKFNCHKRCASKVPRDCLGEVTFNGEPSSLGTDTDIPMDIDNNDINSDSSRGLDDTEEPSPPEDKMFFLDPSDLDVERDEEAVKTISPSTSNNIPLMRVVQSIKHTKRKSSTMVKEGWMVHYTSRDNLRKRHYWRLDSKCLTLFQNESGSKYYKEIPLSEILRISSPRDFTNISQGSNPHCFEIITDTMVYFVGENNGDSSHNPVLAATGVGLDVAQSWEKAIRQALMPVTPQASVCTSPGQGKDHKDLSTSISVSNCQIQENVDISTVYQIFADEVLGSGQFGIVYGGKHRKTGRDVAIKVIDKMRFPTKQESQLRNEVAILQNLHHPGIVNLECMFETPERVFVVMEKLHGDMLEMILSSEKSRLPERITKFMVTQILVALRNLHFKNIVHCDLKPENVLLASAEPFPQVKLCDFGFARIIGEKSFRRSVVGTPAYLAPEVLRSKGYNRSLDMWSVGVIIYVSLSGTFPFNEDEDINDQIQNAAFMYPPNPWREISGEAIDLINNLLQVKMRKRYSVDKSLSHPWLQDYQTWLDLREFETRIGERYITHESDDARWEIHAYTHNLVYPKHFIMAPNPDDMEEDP
# [13] = target: T4, Serine/threonine-protein kinase D3 (Homo sapiens); conditions: at 1 µM
# [14] = target: T5, cGMP-dependent protein kinase 1 (Homo sapiens) (UniProt Q13976); conditions: at 0.1 µM
# T5 sequence (whole entry): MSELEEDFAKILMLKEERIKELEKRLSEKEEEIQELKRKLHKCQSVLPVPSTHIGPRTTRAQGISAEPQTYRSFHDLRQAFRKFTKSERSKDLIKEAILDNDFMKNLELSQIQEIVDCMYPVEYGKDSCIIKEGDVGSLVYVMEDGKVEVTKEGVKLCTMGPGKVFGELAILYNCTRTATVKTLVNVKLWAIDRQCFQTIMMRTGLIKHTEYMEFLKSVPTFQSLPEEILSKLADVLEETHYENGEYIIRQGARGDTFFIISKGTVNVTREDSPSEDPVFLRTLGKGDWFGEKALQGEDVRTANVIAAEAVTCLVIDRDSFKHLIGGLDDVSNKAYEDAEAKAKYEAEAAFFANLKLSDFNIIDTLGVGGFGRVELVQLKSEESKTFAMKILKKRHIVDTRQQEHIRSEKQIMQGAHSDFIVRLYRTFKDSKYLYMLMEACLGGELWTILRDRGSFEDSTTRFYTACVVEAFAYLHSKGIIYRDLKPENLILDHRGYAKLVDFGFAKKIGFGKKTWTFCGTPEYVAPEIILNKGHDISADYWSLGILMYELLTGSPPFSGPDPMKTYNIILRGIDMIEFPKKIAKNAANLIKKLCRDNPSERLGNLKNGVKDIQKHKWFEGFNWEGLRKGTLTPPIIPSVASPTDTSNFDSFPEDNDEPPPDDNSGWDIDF
# [15] = target: T5, cGMP-dependent protein kinase 1 (Homo sapiens); conditions: at 1 µM
# [16] = target: T6, cGMP-dependent protein kinase 2 (Homo sapiens) (UniProt Q13237); conditions: at 0.1 µM
# T6 sequence (whole entry): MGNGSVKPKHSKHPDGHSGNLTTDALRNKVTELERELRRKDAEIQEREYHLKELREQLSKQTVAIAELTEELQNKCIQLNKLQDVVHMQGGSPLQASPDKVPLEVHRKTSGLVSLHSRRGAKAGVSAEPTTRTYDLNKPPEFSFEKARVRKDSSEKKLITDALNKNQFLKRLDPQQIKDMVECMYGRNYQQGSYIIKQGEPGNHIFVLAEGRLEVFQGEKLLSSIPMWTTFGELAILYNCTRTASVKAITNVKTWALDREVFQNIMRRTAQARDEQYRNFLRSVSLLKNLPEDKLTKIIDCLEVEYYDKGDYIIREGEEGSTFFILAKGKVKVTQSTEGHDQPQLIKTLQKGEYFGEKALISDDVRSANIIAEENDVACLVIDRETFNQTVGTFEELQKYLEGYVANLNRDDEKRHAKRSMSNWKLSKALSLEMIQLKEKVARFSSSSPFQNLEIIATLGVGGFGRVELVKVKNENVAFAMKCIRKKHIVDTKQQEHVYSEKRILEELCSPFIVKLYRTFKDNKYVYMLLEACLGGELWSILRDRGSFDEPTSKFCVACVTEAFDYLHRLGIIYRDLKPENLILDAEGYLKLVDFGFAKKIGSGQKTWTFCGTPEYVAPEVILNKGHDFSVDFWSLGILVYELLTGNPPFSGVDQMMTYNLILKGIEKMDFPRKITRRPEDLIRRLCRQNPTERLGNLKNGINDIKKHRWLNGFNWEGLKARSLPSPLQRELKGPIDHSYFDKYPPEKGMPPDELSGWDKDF
# [17] = target: T6, cGMP-dependent protein kinase 2 (Homo sapiens); conditions: at 1 µM
# [18] = target: T7, cAMP-dependent protein kinase catalytic subunit PRKX (Homo sapiens) (UniProt P51817); conditions: at 0.1 µM
# T7 sequence (whole entry): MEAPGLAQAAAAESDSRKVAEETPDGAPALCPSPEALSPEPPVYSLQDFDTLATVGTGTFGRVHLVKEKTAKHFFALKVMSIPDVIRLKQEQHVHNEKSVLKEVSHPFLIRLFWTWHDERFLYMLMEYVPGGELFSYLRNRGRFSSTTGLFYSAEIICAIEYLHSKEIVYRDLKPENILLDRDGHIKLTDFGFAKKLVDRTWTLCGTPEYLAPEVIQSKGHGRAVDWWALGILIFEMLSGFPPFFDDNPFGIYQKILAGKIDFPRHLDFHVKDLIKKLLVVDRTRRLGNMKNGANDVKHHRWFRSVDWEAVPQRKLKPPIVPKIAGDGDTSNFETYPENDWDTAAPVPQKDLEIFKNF
# [19] = target: T7, cAMP-dependent protein kinase catalytic subunit PRKX (Homo sapiens); conditions: at 1 µM
# [20] = target: Rho-associated protein kinase 1 (Homo sapiens) (UniProt Q13464); conditions: at 0.1 µM;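 note: values are mean percent inhibition of ROCK1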
# Sequence of Rho-associated protein kinase 1 (Homo sapiens) (Q13464 2-1354 limits assumed): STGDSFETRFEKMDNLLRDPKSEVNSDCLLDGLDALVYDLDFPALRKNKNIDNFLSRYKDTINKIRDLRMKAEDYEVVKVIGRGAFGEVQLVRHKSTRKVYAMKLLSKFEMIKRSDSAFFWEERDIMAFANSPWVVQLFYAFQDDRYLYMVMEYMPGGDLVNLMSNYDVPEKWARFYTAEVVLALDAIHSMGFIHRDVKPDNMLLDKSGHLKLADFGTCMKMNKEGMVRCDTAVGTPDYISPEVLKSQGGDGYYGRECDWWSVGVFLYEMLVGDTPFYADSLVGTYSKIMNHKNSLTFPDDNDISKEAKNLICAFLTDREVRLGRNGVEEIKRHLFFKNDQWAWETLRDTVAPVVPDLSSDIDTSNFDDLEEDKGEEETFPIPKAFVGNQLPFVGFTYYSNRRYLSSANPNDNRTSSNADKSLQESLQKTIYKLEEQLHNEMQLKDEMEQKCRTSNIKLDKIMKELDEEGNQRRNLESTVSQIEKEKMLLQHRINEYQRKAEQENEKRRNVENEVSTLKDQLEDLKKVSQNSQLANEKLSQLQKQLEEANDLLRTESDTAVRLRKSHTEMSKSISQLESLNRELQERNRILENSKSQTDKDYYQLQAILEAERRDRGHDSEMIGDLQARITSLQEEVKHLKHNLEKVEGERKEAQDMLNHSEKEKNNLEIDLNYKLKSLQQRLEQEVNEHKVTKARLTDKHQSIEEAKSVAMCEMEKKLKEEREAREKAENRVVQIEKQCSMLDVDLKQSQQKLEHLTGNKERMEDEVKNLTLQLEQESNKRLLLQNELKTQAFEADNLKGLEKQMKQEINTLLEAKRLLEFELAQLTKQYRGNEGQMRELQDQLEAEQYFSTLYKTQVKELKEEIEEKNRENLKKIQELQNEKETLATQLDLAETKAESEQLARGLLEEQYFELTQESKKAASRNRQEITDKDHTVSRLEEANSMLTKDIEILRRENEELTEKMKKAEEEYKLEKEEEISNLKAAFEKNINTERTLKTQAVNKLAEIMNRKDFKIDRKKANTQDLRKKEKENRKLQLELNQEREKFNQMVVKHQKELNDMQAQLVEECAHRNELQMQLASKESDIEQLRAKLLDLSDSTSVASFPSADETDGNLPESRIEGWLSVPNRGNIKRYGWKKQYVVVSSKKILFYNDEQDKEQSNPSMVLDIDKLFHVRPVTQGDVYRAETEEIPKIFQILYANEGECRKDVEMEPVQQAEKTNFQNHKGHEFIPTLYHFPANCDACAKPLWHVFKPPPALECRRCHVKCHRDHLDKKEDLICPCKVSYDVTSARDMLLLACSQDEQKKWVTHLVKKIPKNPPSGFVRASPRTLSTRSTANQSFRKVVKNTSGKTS
# Sequence of Protein kinase C beta type (Homo sapiens) (P05771 2-671 limits assumed): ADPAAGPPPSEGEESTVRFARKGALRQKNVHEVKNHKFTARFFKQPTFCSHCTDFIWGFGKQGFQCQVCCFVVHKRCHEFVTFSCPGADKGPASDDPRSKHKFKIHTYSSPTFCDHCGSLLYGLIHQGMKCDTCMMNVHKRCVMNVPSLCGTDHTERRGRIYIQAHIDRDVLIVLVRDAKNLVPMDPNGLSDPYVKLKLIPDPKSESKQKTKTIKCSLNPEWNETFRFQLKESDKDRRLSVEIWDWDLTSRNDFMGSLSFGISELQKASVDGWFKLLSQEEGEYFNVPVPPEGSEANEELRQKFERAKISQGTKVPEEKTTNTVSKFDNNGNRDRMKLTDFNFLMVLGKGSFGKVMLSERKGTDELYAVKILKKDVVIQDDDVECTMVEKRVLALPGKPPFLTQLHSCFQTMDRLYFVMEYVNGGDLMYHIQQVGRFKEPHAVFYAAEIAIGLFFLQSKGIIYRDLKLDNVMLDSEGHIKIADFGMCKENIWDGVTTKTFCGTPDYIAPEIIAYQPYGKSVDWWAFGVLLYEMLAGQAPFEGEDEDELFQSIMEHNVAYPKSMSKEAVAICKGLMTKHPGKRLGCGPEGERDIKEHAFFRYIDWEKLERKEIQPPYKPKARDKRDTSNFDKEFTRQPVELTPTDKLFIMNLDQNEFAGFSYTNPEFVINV
# Sequence of Protein kinase C theta type (Homo sapiens) (Q04759 whole entry, looked up): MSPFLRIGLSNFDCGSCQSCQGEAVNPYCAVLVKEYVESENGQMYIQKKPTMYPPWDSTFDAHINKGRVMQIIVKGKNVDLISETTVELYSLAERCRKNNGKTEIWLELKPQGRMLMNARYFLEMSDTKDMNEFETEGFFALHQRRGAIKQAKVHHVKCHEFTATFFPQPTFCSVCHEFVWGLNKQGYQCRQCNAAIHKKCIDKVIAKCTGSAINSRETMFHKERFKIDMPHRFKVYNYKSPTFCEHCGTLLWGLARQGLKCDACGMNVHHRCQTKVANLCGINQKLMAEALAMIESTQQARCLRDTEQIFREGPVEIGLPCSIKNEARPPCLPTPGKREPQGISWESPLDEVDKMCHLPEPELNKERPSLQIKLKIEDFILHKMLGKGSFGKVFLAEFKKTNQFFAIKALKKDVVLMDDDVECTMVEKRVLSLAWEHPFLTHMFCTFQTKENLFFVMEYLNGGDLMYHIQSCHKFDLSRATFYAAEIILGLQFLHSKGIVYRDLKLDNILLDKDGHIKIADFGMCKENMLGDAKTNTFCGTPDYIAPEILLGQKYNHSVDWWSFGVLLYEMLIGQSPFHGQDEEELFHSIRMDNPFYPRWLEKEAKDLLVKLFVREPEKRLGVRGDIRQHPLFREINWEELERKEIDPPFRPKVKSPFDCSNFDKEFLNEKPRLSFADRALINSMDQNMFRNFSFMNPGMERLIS
smiles,measurement,setting,value
CN1CCC(n2cnc(-c3ccc(F)cc3)c2-c2ccnc(NCCO)n2)CC1,inhibition,[1],5.6%
same,inhibition,[2],1.02%
same,inhibition,[3],1.08%
same,inhibition,[4],3.59%
same,inhibition,[5],5.13%
same,inhibition,[6],1.17%
same,inhibition,[7],7.68%
same,inhibition,[8],5.8%
same,inhibition,[9],14.6%
same,inhibition,[10],4.75%
same,inhibition,[11],14.8%
same,inhibition,[12],6.16%
same,inhibition,[13],11%
same,inhibition,[14],1.3%
same,inhibition,[15],4.89%
same,inhibition,[16],2.55%
same,inhibition,[17],5.54%
same,inhibition,[18],3.06%
same,inhibition,[19],5.03%
same,inhibition,[20],0.7%
N#Cc1cccc(Nc2ncc(-c3ccccc3)o2)c1,inhibition,[1],5.3%
same,inhibition,[2],0.25%
same,inhibition,[3],0.06%
same,inhibition,[4],1.33%
same,inhibition,[5],3.57%
same,inhibition,[6],0.6%
same,inhibition,[7],1.2%
same,inhibition,[8],5.32%
same,inhibition,[9],2.44%
same,inhibition,[10],1.97%
same,inhibition,[11],2.25%
same,inhibition,[12],1.91%
same,inhibition,[13],1.02%
same,inhibition,[14],-0.54%
same,inhibition,[15],3.32%
same,inhibition,[16],0.03%
same,inhibition,[17],1.45%
same,inhibition,[18],1.09%
same,inhibition,[19],2.62%
same,inhibition,[20],0.04%
O=C(O[C@H]1CN[C@H](C#Cc2cc3ncnc(Nc4ccc(OCc5cccc(F)c5)c(Cl)c4)c3s2)C1)N1CCOCC1,inhibition,[1],5.45%
same,inhibition,[2],1.77%
same,inhibition,[3],0.9%
same,inhibition,[4],3.84%
same,inhibition,[5],5.14%
same,inhibition,[6],2.11%
same,inhibition,[7],1.21%
same,inhibition,[8],4.61%
same,inhibition,[9],6.86%
same,inhibition,[10],6.18%
same,inhibition,[11],6.01%
same,inhibition,[12],6.55%
same,inhibition,[13],6.45%
same,inhibition,[14],3.08%
same,inhibition,[15],7.14%
same,inhibition,[16],3.07%
same,inhibition,[17],4.91%
same,inhibition,[18],3.17%
same,inhibition,[19],6.34%
same,inhibition,[20],0.81%
